Experimental data reported in PubChem BioAssay AID1224921 (Broad Institute, 2016).
About 350 (25%) of roughly 1,400 compounds were called active. Not shown: some 2% with an inconclusive outcome. No rule for the calls is given here. Not all results are given here. Potency and affinity values are given separately.

test: C. difficile growth inhibition, confirmation, 4-point retest (AID 1224921); settings: Clostridioides difficile clinical isolate growth, OD600, 24 h, hits give low values; at 30 µM unless noted;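 also: plate controls were DMSO wells for no effect and levofloxacin 16 µg/mL wells for full effect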

Max activity, inactive:
Cc1ccccc1-c1ccc2c(c1)O[C@@H](CN(C)Cc1ccncc1)[C@H](C)CN([C@@H](C)CO)S2(=O)=O 33.1%
O=C(Nc1ccc2c(c1)OCO2)N[C@H]1CC[C@H](CCNC(=O)C2CC2)O[C@@H]1CO -10.4% [at 1.95 µM]
O=C(NCC[C@@H]1CC[C@H](NC(=O)C2CCCCC2)[C@@H](CO)O1)Nc1ccc(Cl)cc1 16.1% [at 8 µM]
O=C(NCC[C@H]1CC[C@@H](NC(=O)C2CCCCC2)[C@@H](CO)O1)Nc1ccc(Cl)cc1 15.3% [at 8 µM]
CCNC(=O)C[C@@H]1CC[C@H](NC(=O)C2CC2)[C@@H](CO)O1 -9.17%
C[C@@H]1CN([C@@H](C)CO)S(=O)(=O)c2ccc(C#CC3CC3)cc2O[C@H]1CN(C)Cc1ccncc1 53.6%
C[C@@H]1CN([C@@H](C)CO)S(=O)(=O)c2ccc(C3=CCCC3)cc2O[C@H]1CN(C)Cc1ccncc1 8.26%
CCCN1[C@@H]2c3ccc(/C=C/c4ccccc4)c(=O)n3C[C@H]1[C@H](CO)[C@H]2C(=O)NCC1CC1 3.29%
O=C(Nc1ccc2c(c1)[C@@H]1C[C@H](CC(=O)N3CCc4ccccc4C3)O[C@H](CO)[C@@H]1O2)NC1CCCC1 -11.8%
CC(C)[C@H](C)NC(=O)N(C)C[C@@H]1OCc2ccccc2-c2ccccc2C(=O)N([C@H](C)CO)C[C@H]1C -14.1% [at 8 µM]
CCC(=O)Nc1ccc2c(c1)C(=O)N(C)C[C@H](OC)[C@@H](C)CN(C(=O)CN1CCOCC1)[C@H](C)CO2 -15.4% [at 1.95 µM]
CCCNC(=O)Nc1ccc2c(c1)C(=O)N(C)C[C@@H](OC)[C@H](C)CN(CCC(F)(F)F)[C@@H](C)CO2 17.1%
CO[C@@H]1CN(C)C(=O)c2cc(NC(=O)c3cccc(F)c3)ccc2OC[C@H](C)N(C(C)=O)C[C@H]1C -16.4% [at 0.5 µM]
CCCN1C[C@H](C)[C@@H](OC)CN(C)C(=O)c2cc(NC(=O)Nc3ccccc3F)ccc2OC[C@H]1C -17.1% [at 8 µM]
Cc1noc(C)c1NC(=O)N[C@H]1CC[C@@H](CC(=O)Nc2ccc(-c3ccccc3)cc2)O[C@@H]1CO 28.3% [at 35 µM]
O=C(O)C[C@H]1C[C@@H]2c3cc(NC(=O)c4ccc5c(c4)OCO5)ccc3O[C@@H]2[C@H](CO)O1 -10.2% [at 0.5 µM]
CCNC(=O)C[C@H]1CC[C@@H](NC(=O)C2CC2)[C@H](CO)O1 -5.49% [at 1.95 µM]
CCNC(=O)C[C@H]1CC[C@H](NC(=O)C2CC2)[C@@H](CO)O1 -15.8% [at 8 µM]
CO[C@@H]1CN(C)C(=O)c2ccc(NC(=O)Nc3cccc(Cl)c3)cc2OC[C@@H](C)N(C(=O)Nc2c(C)noc2C)C[C@H]1C -7.11% [at 0.5 µM]
C[C@@H]1CN([C@@H](C)CO)S(=O)(=O)c2ccc(C3=CCCCC3)cc2O[C@@H]1CN(C)Cc1ccncc1 54.5%
CCS(=O)(=O)Nc1ccc2c(c1)C(=O)N(C)C[C@H](OC)[C@@H](C)CN(C(C)=O)[C@@H](C)CO2 -9.47% [at 1.95 µM]
CO[C@@H]1CN(C)C(=O)c2cc(NC(C)=O)ccc2OC[C@H](C)N(Cc2nccs2)C[C@H]1C 10.1%
CO[C@H]1CN(C)C(=O)c2cc(NC(C)=O)ccc2OC[C@H](C)N(CC2CCCCC2)C[C@H]1C 16.4%
C[C@@H]1CN([C@H](C)CO)S(=O)(=O)c2ccc(C#CC3(O)CCCC3)cc2O[C@@H]1CN(C)C(=O)Nc1ccc(F)cc1 21.5%
O=C(C[C@@H]1C=C[C@@H](NC(=O)Cc2cccnc2)[C@H](CO)O1)Nc1ccccc1 -12.6%
COc1ccccc1S(=O)(=O)N[C@@H]1C=C[C@H](CC(=O)N2CCCCC2)O[C@H]1CO -12.3% [at 8 µM]
O=C(C[C@@H]1C[C@H]2c3cc(NC(=O)Nc4ccccc4)ccc3O[C@H]2[C@@H](CO)O1)NC1CCCC1 -18%
Cc1ccc(-c2ccc3c(c2)O[C@H](CN(C)Cc2cccnc2)[C@H](C)CN([C@@H](C)CO)S3(=O)=O)cc1 32.9%
CC(=O)N(C)C[C@@H]1Oc2ncc(C#Cc3ccc(F)cc3)cc2C(=O)N([C@H](C)CO)C[C@H]1C 21.7%
CO[C@H]1CN(C)C(=O)c2ccc(NC(=O)Nc3cccc(Cl)c3)cc2OC[C@@H](C)NC[C@@H]1C 37.7%
CO[C@H]1CN(C)C(=O)c2ccc(NC(=O)Nc3cccc(Cl)c3)cc2OC[C@H](C)NC[C@@H]1C -12.1% [at 8 µM]
C[C@@H]1CN([C@H](C)CO)C(=O)c2cc(NC(=O)CCCN(C)C)ccc2O[C@@H](C)CCCCO[C@@H]1CN(C)Cc1ccc(C(F)(F)F)cc1 6.03% [at 35 µM]
C[C@@H]1CN([C@H](C)CO)C(=O)c2cc(NC(=O)Nc3cccc4ccccc34)ccc2O[C@@H](C)CCCCO[C@H]1CN(C)C(=O)c1ccccc1 24.4%
CO[C@@H]1CN(C)C(=O)c2ccc(NC(C)=O)cc2OC[C@@H](C)N(C(=O)CN(C)C)C[C@H]1C -8.17%
CCCC(=O)Nc1ccc2c(c1)C(=O)N(C)C[C@@H](OC)[C@@H](C)CN(Cc1ccc(F)cc1)[C@H](C)CO2 20.9%
COc1ccc(-c2cnc3c(c2)C(=O)N([C@H](C)CO)C[C@H](C)[C@@H](CN(C)Cc2ccc(C(=O)O)cc2)O3)cc1 -17.6% [at 2.1 µM]
CO[C@H]1CN(C)C(=O)c2cc(NC(=O)c3nc4ccccc4s3)ccc2OC[C@H](C)N(Cc2ccncc2)C[C@@H]1C 20%
CCC(=O)N1C[C@@H](C)[C@@H](OC)CN(C)C(=O)c2ccc(NC(=O)Nc3ccccc3)cc2OC[C@H]1C -13.3% [at 1.95 µM]
COCC(=O)N(C)C[C@H]1Oc2cc(C#Cc3ccccc3)ccc2S(=O)(=O)N([C@H](C)CO)C[C@H]1C 35.4%
CCS(=O)(=O)Nc1ccc2c(c1)C(=O)N(C)C[C@@H](OC)[C@@H](C)CN(CC1CCCC1)[C@@H](C)CO2 -10.9% [at 0.5 µM]
Cc1ccc(-c2ccc3c(c2)O[C@@H](CN(C)Cc2cccnc2)[C@@H](C)CN([C@H](C)CO)S3(=O)=O)cc1 26.8%
CN1CCN(C(=O)C[C@@H]2C[C@@H]3c4cc(NC(=O)Cc5ccncc5)ccc4O[C@@H]3[C@H](CO)O2)CC1 13.2%
O=C(N[C@@H]1C=C[C@@H](CC(=O)N2CCOCC2)O[C@@H]1CO)c1cccc(F)c1 -15.3% [at 1.95 µM]
C[C@H](CO)N1C[C@H](C)[C@H](CN(C)C(=O)Nc2ccc(F)cc2)Oc2ncc(-c3cc4ccccc4o3)cc2C1=O 26.1%
COc1ccccc1S(=O)(=O)N[C@H]1C=C[C@@H](CC(=O)N2CCCCC2)O[C@H]1CO -12.3%
COc1ccc(CNC(=O)C[C@H]2C[C@@H]3c4cc(NC(=O)NC5CCCC5)ccc4O[C@@H]3[C@@H](CO)O2)cc1 -9.75%
CO[C@@H]1CN(C)C(=O)c2ccc(NC(=O)C3CCCC3)cc2OC[C@@H](C)NC[C@@H]1C -1.17% [at 1.95 µM]
CO[C@H]1CN(C)C(=O)c2ccc(NC(=O)C3CCCCC3)cc2OC[C@H](C)N(Cc2nccs2)C[C@H]1C 21.8% [at 8 µM]
C[C@@H]1CN([C@H](C)CO)C(=O)c2ccccc2-c2ccccc2CO[C@H]1CN(C)S(=O)(=O)c1ccsc1 29%
C[C@@H]1CN([C@H](C)CO)C(=O)Cc2cc(NS(C)(=O)=O)ccc2O[C@H]1CN(C)Cc1ccccc1 15.9%
COc1ccc(-c2ccc([C@H]3[C@H](C#N)N(C(=O)NC4CCCC4)[C@H]3CO)cc2)cc1 36.8% [at 9 µM]
CO[C@H]1CN(C)C(=O)c2cc(NC(=O)c3cccc(F)c3)ccc2OC[C@H](C)N(C(C)=O)C[C@H]1C -6.58%
Cc1nn(C)cc1NC(=O)C[C@@H]1CC[C@@H]2[C@@H](COc3ccc(NC(=O)Nc4cccc(Cl)c4)cc3C(=O)N2C)O1 10.1%
Cc1ccccc1-c1ccc2c(c1)O[C@H](CN(C)Cc1ccncc1)[C@@H](C)CN([C@H](C)CO)S2(=O)=O 13.6%
CCC(=O)Nc1ccc2c(c1)OC[C@H](C)N(CC1CCCCC1)C[C@H](C)[C@@H](OC)CN(C)C2=O 33.6%
COCC(=O)Nc1ccc2c(c1)OC[C@@H](C)N(Cc1ccccc1F)C[C@@H](C)[C@@H](OC)CN(C)C2=O -4.19%
C[C@@H]1CN([C@H](C)CO)C(=O)c2ccccc2-c2ccccc2CO[C@@H]1CN(C)C(=O)CCN(C)C -7.59% [at 2.1 µM]
C[C@H]1CN([C@@H](C)CO)C(=O)Cc2cc(NS(=O)(=O)c3ccccc3)ccc2O[C@@H]1CN(C)Cc1ccc(Cl)c(Cl)c1 49.4%
Cc1ccc(S(=O)(=O)Nc2ccc3c(c2)C(=O)N([C@@H](C)CO)C[C@@H](C)[C@H](CN(C)C)OCCCC[C@H](C)O3)cc1 -4% [at 8 µM]
C[C@@H]1CN([C@@H](C)CO)C(=O)Cc2cc(NS(C)(=O)=O)ccc2O[C@H]1CN(C)CC1CCCCC1 14.3%
Cc1ccc(S(=O)(=O)Nc2ccc3c(c2)C(=O)N([C@@H](C)CO)C[C@H](C)[C@@H](CN(C)Cc2ccc(C(F)(F)F)cc2)OCCCC[C@@H](C)O3)cc1 32.7% [at 8 µM]
COc1ccc(S(=O)(=O)Nc2ccc3c(c2)CC(=O)N([C@@H](C)CO)C[C@H](C)[C@@H](CN(C)CC2CCCCC2)O3)cc1 52.7%
C[C@H](CO)N1C[C@H](C)[C@H](CN(C)CC2CCCCC2)OCCCC[C@H](C)Oc2ccc(NS(=O)(=O)c3ccc(Cl)cc3)cc2C1=O 23% [at 8 µM]
C[C@@H]1CN([C@H](C)CO)C(=O)Cc2cc(NS(=O)(=O)c3ccccc3)ccc2O[C@@H]1CN(C)Cc1ccc(Cl)c(Cl)c1 30.5% [at 35 µM]
C[C@@H]1CCCCO[C@H](CN(C)Cc2ccc(C(F)(F)F)cc2)[C@@H](C)CN([C@@H](C)CO)C(=O)c2cc(NS(=O)(=O)c3ccc(Cl)cc3)ccc2O1 24% [at 8 µM]
